Reference: PubChem BioAssay (NCATS)
Inconclusive results are not listed. Entries that show only a call come without a potency. Calls of active or inactive are those of the source. Calls come from the whole dose curve; as a rule, active = well fitted inhibition curve with a large enough effect; inconclusive = small, poorly fitted or top-dose-only effect; inactive = flat fitted curve, though single readings scatter.

Experiment: P-glycoprotein substrates identified in KB-8-5-11 adenocarcinoma cell line, qHTS therapeutic library screen (AID 1346987); note: nearly all actives have a fitted effect of over 65% in size
Details: KB-8-5-11 (P-gp overexpressing) viability, CellTiter-Glo, 72 h; series mostly up to 44.5 µM
Summary of the method: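 KB-8-5-11, a colchicine-selected P-gp-overexpressing KB-3-1 subline, was grown without colchicine for the assay. Cells were seeded at 500 cells/well, dosed in concentration-response and incubated 72 h at 37 degree C, 5% CO2. Viability was read by CellTiter-Glo luminescence.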
Potency is the fitted concentration of half-maximal effect.

Compound | Potency | outcome
CCC(C)C(=O)O[C@H]1CCC=C2C=C[C@H](C)[C@H](CC[C@@H](O)C[C@@H](O)CC(=O)O)[C@H]21 (stereo partly specified) | inactive | –
C=CC1C(OC2OC(CO)C(O)C(O)C2O)OC=C(C(=O)OC)C1CC1CC(=O)CC(CCc2ccc(O)cc2)O1 (stereo unspecified) | inactive | –
CC1=C(C)C(=O)OC(C(C)C2CCC3C4CC=C5CC(OC6OC(COC7OC(CO)C(O)C(O)C7O)C(O)C(O)C6O)CC(O)C5(C)C4CCC23C)C1 (stereo unspecified) | inactive | –
Nc1ccc(-c2cccc3c(=O)cc(N4CCOCC4)oc23)cc1 | 6.51 µM (active) | –
CC(=O)OC[C@]12[C@H](OC(C)=O)C(=O)[C@@H]3[C@@H](OC(C)=O)[C@@]14O[C@@]3(C)COC(=O)c1cccnc1[C@@H](C)[C@H](C)C(=O)O[C@@H]([C@H](O)[C@@H]2OC(C)=O)[C@]4(C)O | inactive | –
CC(C)(C)Nc1nc2cc(Cl)c(Cl)cc2nc1S(C)(=O)=O | 14.6 µM (active) | –
CC1CCC2(C(=O)O)CCC3(C)C(=CCC4C5(C)CCC(O)C(C)(CO)C5CCC43C)C2C1(C)O (stereo unspecified) | inactive | –
Cc1cc(Nc2cc(N3CCN(C)CC3)nc(/C=C/c3ccccc3)n2)n[nH]1 | 7.31 µM (active) | –
COc1cc2oc(-c3ccc(O)cc3O)cc2c(OC)c1CC=C(C)C | inactive | –
Cc1cc(C(=O)N2Cc3cnn(C)c3Nc3ccccc32)ccc1CNC(=O)N1CCC[C@H]1C(=S)N1CCCN(C)CC1 | inactive | –
CC1(C)CC[C@]2(C(=O)O[C@@H]3O[C@H](CO[C@@H]4O[C@H](CO)[C@@H](O)[C@H](O)[C@H]4O[C@@H]4O[C@H](CO)[C@H](O)[C@H](O)[C@H]4O)[C@@H](O)[C@H](O[C@@H]4O[C@H](CO)[C@@H](O)[C@H](O)[C@H]4O)[C@H]3O)CC[C@]3(C)C(=CCC4[C@@]5(C)CC[C@H](O[C@@H]6OC[C@@H](O)[C@H](O)[C@H]6O)[C@@](C)(C(=O)O)C5CC[C@]43C)[C@@H]2C1 (stereo partly specified) | – | inactive [at 9.29 µM]
